Assay outcomes from PubChem BioAssay.
IL2 activator – qHTS of IL-2 Activators. IL-2 activation reporter assay, cell-based qHTS; stimulated with anti-CD3/CD4/CD28 beads; in transgenic mouse T cells. AID 652025, 2013. activation, % (series mostly up to about 46 µM). hit rate 0.065% among 360,000; in the data active = activation above about 50%; inconclusive = mostly about 30% to 49%; also: 0% is about no effect
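Readout: EGFP and DsRed signals by fluorescent plate cytometry. Unstimulated transgenic mouse T cells received compound 60 min before antibody-bead stimulation, then incubated 18 h at 37 degrees C.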
Nrf2 block – Nrf2 qHTS screen for inhibitors | A549 ARE-Fluc reporter, luciferase luminescence, 18-24 h | Potency, µM (doses to about 46 µM), inactives show at the top dose activity change, negative = inhibition, most hits filed as inhibitors | hit rate 2.1% among 360,000; also: potency is read from the fitted curve at half-maximal effect; % is scaled to controls: 0 for no effect and ±100 for the full control effect; nearly all actives have a fitted effect of over 60% in size
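In this cell-based qHTS, ARE-driven firefly luciferase in A549 cells reports Nrf2 activity; the luminescent signal after BugLite lysis is the measured value, with a prior CellTiter-Fluor read for cell health.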
Nrf2 ARE act – qHTS of Nrf2 Activators; AREc32 ARE-luciferase reporter (MCF7-derived line), luminescence, 24 h; Potency, µM (highest dose often 46.1 µM), for inactives: at the highest dose activation, most hits filed as activators; hit rate 0.31% among 410,000; AID 624171, 2012; also: potency is read from the fitted curve at half-maximal effect; % of control where 0% means no effect; nearly all actives have a fitted effect of over 65% in size
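Luciferase luminescence (Steady-Glo, 30 min at room temperature) served as the read-out of ARE activation in AREc32 cells treated with compounds for 24 hr at 37 deg C.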
A549 viability – Nrf2 qHTS screen for inhibitors: counterscreen for cytotoxicity. AID 504648, 2011. hit rate 0.16% among 390,000. A549 ARE-Fluc cells, CellTiter-Fluor viability, 18-24 h. Potency, µM (highest dose often 46 µM), without a hit: top-dose activity change, negative = cytotoxicity, actives largely listed as inhibitors; also: potency is read from the fitted curve at half-maximal effect; % is scaled to controls: 0 for no effect and ±100 for the full control effect
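A549 ARE_Fluc cells in 5% FBS OPTI-MEM were exposed to compounds in concentration-response for 18-24 h at 37 deg C. Viability was read by CellTiter-Fluor fluorescence (Ex 405/Em 525) after 30 min, before the luciferase read.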
* marks the source's active call; other numbers are inactive results; ? = inconclusive; . = no result given; [ ] = remark or other dose. An excerpt weighted towards active compounds, which were near 2.3% of everything screened. Unless noted, calls follow the shape of the dose curve; as a rule, active = well fitted curve in the direction sought with a large enough effect; inconclusive = small, poorly fitted or top-dose-only effect, or another doubt; inactive = no such curve, though single readings can be large; an effect the other way counts as inactive or inconclusive.

SMILES	IL2 activator	Nrf2 block	Nrf2 ARE act	A549 viability
O=C(CSc1nc(-c2ccccc2)no1)N1CCN(c2ccc(F)cc2)CC1	.	18.9%	0.6%	1.6%
CCOc1ccc(NC(=O)Nc2cccn(Cc3ccccc3)c2=O)cc1	-1.3	9.2µM*	5.0%	?
CC(NC(=O)Nc1nnc(C(F)(F)F)s1)(C(F)(F)F)C(F)(F)F	-0.8	5.17µM*	-0.2%	16.4µM*
COc1cc(NC(=O)C2CCN(S(=O)(=O)c3c(C)noc3/C=C/c3ccccc3F)CC2)cc(OC)c1OC	.	.	6.0%	?
Clc1ccc(Cn2c(-c3cccnc3Cl)nc3ccccc32)cc1	-1.3	-19.8%	0.1%	0.4%
CC1CN(S(=O)(=O)c2cccc(C(=O)Nc3ccccc3N3CCOCC3)c2)CC(C)O1 (stereo not given)	-1.1	?	-0.1%	0.5%
Cc1ccc(NC(=O)c2ccc(OC(F)(F)F)cc2)cc1S(=O)(=O)N(C)C	0.2	11.6µM*	3.5%	-6.1%
COc1ccccc1-n1cc2ccc([N+](=O)[O-])cc2n1	0.4	?	11.2µM*	14.9%
COc1ccccc1C(c1c(O)cc(C)n(Cc2ccco2)c1=O)N1CCCCC1 (stereo not given)	.	.	-0.9%	-0.1%
CCn1c(SCc2nc(-c3cccs3)no2)nnc1-c1c[nH]c2ccccc12	0.4	18.4µM*	-0.5%	?
CN(C)C(CNC(=O)c1cc(S(=O)(=O)N(C)Cc2ccccc2)ccc1Cl)c1ccco1 (stereo not given)	-0.5	14.6µM*	0.0%	-8.0%
Cc1cccc(C)c1NC(=O)c1nc(S(=O)(=O)Cc2ccccc2)ncc1Cl	-2.2	?	?	0.1%
COc1cccc(CN(C)C(=O)c2cccc(S(=O)(=O)N3CCN(c4ccc(F)cc4)CC3)c2)c1OC	-2.5	8.2µM*	0.4%	?
Cc1ccc(S(=O)(=O)C(CNC(=O)C(=O)NCCc2ccc(F)cc2)c2cccs2)cc1 (stereo not given)	.	.	1.6%	-9.5%
O=[N+]([O-])c1cc(S(=O)(=O)Nc2ccccc2)ccc1N1CCN(c2ccccc2)CC1	-0.8	18.4µM*	5.4%	?
CCOC(=O)C1=C(CN2CCN(c3ccccc3F)CC2)NC(=O)NC1c1ccc(Cl)cc1 (stereo not given)	.	20.6µM*	-1.1%	-21.6%
Cc1noc(C)c1S(=O)(=O)N1CCC(C(=O)c2ccccc2)CC1	-1.0	-2.7%	0.1%	-5.4%
CCC[n+]1c2ccccc2cc2ccccc21	-0.5	19.4%	7.7%	3.2%
Cc1ccc(-n2nc(CO)c(C(=O)NCc3cccs3)n2)cc1C	.	6.1%	4.1%	-0.1%
CC1=NN(c2ccc(C)cc2)C(=O)/C1=C\C=C\c1ccccc1	0.0	13.2%	?	-0.2%
COc1ccc(CCNCc2c(C(=O)O)c(C)n(Cc3c(F)cccc3Cl)c2C)cc1OC	.	?	0.8%	6.6%
CCN(CC)CCNC(=S)Nc1ccc2nc(N3CCCC3)cc(C)c2c1	-3.7	1.5%	9.0%	5.8µM*
COc1cc2c(cc1OC)C(COc1ccc(F)cc1)N(C(=O)c1cccc(F)c1)CC2 (stereo not given)	.	.	0.8%	-11.1%
Cc1ccc(NC(=O)CNc2ccc(Cl)c(Cl)c2)cc1S(=O)(=O)N(C)C	-0.4	11.6µM*	-0.6%[9.22 µM]	?
COC(=O)c1ccc2nc(-c3ccco3)c(Cc3cccc(Cl)c3)n2c1	1.9	.	5.62µM*	.
SMILES	IL2 activator	Nrf2 block	Nrf2 ARE act	A549 viability
N#C/C(=C\c1ccc(O)cc1)c1nc2ccccc2o1	57.3*	8.7%	12.2%	0.4%
Cc1nc2cc(NC(=O)c3ccc(S(=O)(=O)N(C)c4ccccc4)cc3)ccc2o1	-1.3	8.2µM*	3.2%	-19.1%
Cn1nnnc1Sc1ncnc2scc(-c3ccccc3Cl)c12	-0.6	25.9µM*	-2.1%	-3.7%
Cc1cc(N2CCCCC2)nc2ccc(NC(=O)c3ccc(Br)o3)cc12	-2.5	20.6µM*	-0.1%	?
COc1cccc(C(=O)Nc2ccccc2C(=O)OCc2cc(=O)n3c4c(sc3n2)CCCC4)c1	.	.	0.8%	-4.3%
COc1ccc2c(c1)c(=O)c(S(=O)(=O)c1ccc(Cl)cc1)cn2Cc1cc(C)ccc1C	.	10.6%	-0.3%	5.4%
O=c1[nH]c(SCc2nc3c(cnn3-c3ccccc3)c(=O)[nH]2)nc2ccccc12	0.4	.	-0.3%	-15.6%
O=C(CSc1ncnc2[nH]ncc12)Nc1nc(-c2ccc(F)c(F)c2)cs1	-1.1	6.51µM*	6.8%	7.1%
CCOC(=O)C1=C(CN2CCC(C)CC2)NC(=O)NC1c1ccc(OC(C)C)cc1 (stereo not given)	.	?	0.0%	-11.1%
CCC(=O)N(C1=C(NC)C(=O)c2ccccc2C1=O)C(C)C	-1.0	16.4µM*	-3.9%	?
COC(=O)c1sccc1NC(=O)COc1ccccc1Cl	-1.6	?	12.6µM*	2.7%
CC1Cc2cc(S(=O)(=O)CCC(=O)NCc3ccccc3Cl)ccc2N1C(=O)C1CC1 (stereo not given)	.	21.7%	3.1%	-4.8%
COC(=O)N/N=C/c1ccc([N+](=O)[O-])s1	-0.5	6.51µM*	20.8%	10.3µM*
O=C(Nc1nc(Nc2cc(F)cc(F)c2)nc(NC2CCCC2)n1)OCc1ccccc1	.	10.2%	.	1.2%
COc1ccc(-n2c3c(cc(-c4nc(-c5ccc(Cl)cc5)cs4)c2=O)C(=O)CC(C)(C)C3)cc1	.	16.3%	-1.3%	-4.5%
c1csc(CNc2ncnc3cc(-c4ccc5c(c4)OCO5)ccc23)c1	.	-12.6%	.	-2.8%
COc1ccc(S(=O)(=O)Nc2ccc(N3CCOCC3)cc2)cc1	-2.0	?	-0.6%	7.7%
CN(C)/C(CN1CCN(C=O)CC1)=C1\N=C(c2ccccc2)OC1=O	-2.7	23.1µM*	-0.7%	2.3%
COc1ccc(CNc2oc(/C=C/c3cccc(OC)c3)nc2C#N)cc1	.	-18.4%	4.5%	-2.5%
Cc1ccc(C)c(Cn2c3ccccc3c3cnn(CC(=O)NC(C)c4ccccc4)c(=O)c32)c1 (stereo not given)	.	-7.7%	-0.7%	7.4%
CCn1c(SCCOc2ccc(OC)cc2)nnc1C(CO)NC(=O)c1ccc(OC)cc1 (stereo not given)	-5.7	-12.3%	0.1%	-15.5%
OCCCNc1c2ccccc2nc2ccccc12	-5.0	8.2µM*	-1.1%	?
O=C(N/N=C/c1ccc([N+](=O)[O-])s1)C(O)c1ccccc1 (stereo not given)	1.7	5.17µM*	-0.7%	?
Cc1ccc(NC(=O)c2ccc3c(=O)n4c(nc3c2)CCCCC4)cc1F	0.5	18.4µM*	7.7%	?
CCCc1cc(=O)oc2c(C)c3c(cc12)CN(CCc1ccc(Cl)cc1)CO3	.	6.4%	5.4%	-1.1%
COc1ccc(OCC(=O)Nc2c3c(nn2C(C)(C)C)CSC3)cc1	3.0	11.6µM*	0.7%	-6.4%
Cc1cccc(CS(=O)(=O)c2ncc(Cl)c(C(=O)Nc3c(C)cccc3C)n2)c1	-3.6	14.6µM*	-1.9%	?
CCc1ccccc1NC(=O)Cn1nnc2sc3c(c2c1=O)CCC(C(C)(C)C)C3 (stereo not given)	.	-14.1%	-0.4%	5.5%
CCc1cccc(NC(=O)COC(=O)c2cn(CC)c3nc(C)ccc3c2=O)c1	.	17.7%	-0.5%	1.2%
